Source: PubChem (National Center for Advancing Translational Sciences (NCATS))
JMJD2A Tudor: blocks the human JMJD2A Tudor domain | 4.4% of 390,000 active | O75164 | AlphaScreen JMJD2A-Tudor / H3K4me3 peptide binding | Potency, µM (titrated, usually from 114 µM), for inactives: at the highest dose activity change, negative = inhibition, most hits filed as inhibitors; also: % is scaled to controls: 0 for no effect and ±100 for the full control effect; nearly all actives have a fitted effect of over 50% in size
Sfp inh: inhibitors of Bacillus subtilis Sfp phosphopantetheinyl transferase; Potency, µM, inactives show largest response in the series, negative = inhibition, hits mostly inhibitors; Biochemical Sfp PPTase activity, qHTS; Q9F4F7; 3.5% of 310,000 active;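 also: the enzyme is Sfp with the accession as filed and its product quenches rhodamine fluorescence; 0% = enzyme reaction without inhibitor and -100% = no enzyme wells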
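Fluorescence-quenching assay with 15 nM Sfp, 5 uM rhodamine-CoA and 12.5 uM BHQ-2-labelled ybbR peptide in pH 7.6 Hepes/MgCl2 buffer. Enzyme was pre-incubated with compound for 15 min at room temperature. Rate was taken from the 30-min fluorescence change (525/598 nm).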
BAZ2B inh: blocks human BAZ2B; Q9UIF8; AID 504333; Potency, µM (series often up to 114 µM), for the others: at the highest dose activity change, negative = inhibition, hits mostly inhibitors; AlphaScreen BAZ2B-H3K14Ac peptide displacement; 4.4% of 360,000 active; also: % is scaled to controls: 0 for no effect and ±100 for the full control effect; nearly all actives have a fitted effect of over 60% in size
Target sequence (Q9UIF8 whole entry, looked up): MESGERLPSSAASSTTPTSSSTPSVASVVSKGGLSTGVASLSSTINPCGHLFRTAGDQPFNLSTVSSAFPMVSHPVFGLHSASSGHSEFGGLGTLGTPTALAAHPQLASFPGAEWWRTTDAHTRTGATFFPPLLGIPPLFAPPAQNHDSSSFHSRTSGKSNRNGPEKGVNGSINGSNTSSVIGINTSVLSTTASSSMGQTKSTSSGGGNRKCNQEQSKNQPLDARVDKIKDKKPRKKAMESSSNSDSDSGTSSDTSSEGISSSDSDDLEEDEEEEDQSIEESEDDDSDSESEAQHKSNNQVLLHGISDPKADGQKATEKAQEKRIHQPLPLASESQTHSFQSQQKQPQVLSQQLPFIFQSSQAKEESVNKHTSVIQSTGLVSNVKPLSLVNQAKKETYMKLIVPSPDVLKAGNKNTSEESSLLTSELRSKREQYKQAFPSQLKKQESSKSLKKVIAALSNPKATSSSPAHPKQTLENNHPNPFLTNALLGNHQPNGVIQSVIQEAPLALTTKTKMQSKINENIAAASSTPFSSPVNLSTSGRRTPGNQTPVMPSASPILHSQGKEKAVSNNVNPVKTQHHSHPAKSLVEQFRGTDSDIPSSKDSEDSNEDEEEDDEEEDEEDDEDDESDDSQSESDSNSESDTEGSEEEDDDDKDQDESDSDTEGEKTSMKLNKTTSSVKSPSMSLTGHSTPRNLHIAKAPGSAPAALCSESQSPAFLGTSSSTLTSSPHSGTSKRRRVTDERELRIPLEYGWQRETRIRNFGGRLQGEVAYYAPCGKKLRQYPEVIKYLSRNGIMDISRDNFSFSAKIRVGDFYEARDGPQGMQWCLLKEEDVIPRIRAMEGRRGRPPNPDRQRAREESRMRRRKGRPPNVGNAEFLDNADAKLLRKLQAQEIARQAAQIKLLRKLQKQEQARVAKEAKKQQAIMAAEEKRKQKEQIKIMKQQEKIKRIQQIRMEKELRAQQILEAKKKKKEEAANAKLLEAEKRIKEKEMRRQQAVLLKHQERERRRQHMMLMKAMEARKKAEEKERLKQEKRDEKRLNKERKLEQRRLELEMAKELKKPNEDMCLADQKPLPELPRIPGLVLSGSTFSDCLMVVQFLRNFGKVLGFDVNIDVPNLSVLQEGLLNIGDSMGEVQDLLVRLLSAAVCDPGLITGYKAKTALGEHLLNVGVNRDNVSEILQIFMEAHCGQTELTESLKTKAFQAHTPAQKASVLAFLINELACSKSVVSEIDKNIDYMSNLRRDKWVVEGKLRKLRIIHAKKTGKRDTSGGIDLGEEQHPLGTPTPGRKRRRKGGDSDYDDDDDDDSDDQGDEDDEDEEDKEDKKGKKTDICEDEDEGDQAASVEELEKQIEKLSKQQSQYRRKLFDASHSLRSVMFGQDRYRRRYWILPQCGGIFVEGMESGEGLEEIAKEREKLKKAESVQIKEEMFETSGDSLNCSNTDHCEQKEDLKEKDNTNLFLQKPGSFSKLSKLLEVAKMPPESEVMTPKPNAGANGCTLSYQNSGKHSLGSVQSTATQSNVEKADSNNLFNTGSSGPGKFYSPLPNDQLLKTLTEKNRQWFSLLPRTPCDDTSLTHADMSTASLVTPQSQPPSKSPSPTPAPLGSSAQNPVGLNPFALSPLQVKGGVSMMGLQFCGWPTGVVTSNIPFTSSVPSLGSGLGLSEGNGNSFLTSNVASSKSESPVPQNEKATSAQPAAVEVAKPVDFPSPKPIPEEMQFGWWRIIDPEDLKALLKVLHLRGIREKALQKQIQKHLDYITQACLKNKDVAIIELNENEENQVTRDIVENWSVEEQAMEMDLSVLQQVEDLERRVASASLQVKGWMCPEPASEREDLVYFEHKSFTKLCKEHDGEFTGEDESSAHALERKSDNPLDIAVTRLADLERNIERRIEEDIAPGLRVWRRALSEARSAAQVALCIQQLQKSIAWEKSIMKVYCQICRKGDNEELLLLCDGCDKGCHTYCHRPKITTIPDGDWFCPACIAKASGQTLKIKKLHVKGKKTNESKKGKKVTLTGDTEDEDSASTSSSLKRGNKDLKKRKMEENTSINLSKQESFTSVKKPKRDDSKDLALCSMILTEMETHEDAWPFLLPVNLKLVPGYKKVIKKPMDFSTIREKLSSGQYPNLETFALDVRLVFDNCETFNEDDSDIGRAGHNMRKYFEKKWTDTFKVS
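Complex of BAZ2B and biotin-H3K14Ac (50 nM apiece) forms over 30 min at RT, then faces library compounds up to 110 uM for another 30 min; AlphaScreen beads added, 20 min dark incubation, luminescence read.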
HP1b binding inh: blocks HP1-beta chromodomain binding to methylated histone tails. AlphaScreen HP1-beta / biotin-H3K9me3 peptide binding. Potency, µM (doses to about 114 µM), without a hit: at the top dose activity change, negative = inhibition, usual class: inhibitors. 0.56% of 390,000 active. AID 540317; also: nearly all actives have a fitted effect of over 70% in size
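HP1-beta protein (50 nM final) preincubated 30 min at room temperature with biotinylated H3(1-18)K9me3 peptide (50 nM) in PBS pH 7.4, 0.01% Tween-20, then compound added for 30 min. AlphaScreen streptavidin donor/nickel chelate acceptor beads (10 ug/mL final), 30 min dark, luminescence read.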
G9a inh: G9a (human) methyltransferase inhibition; Q96KQ7; G9a H3K9 monomethylation, AlphaScreen, 2 h; Potency, µM (doses to about 102 µM), inactives show at the top dose activity, negative = inhibition, most hits filed as inhibitors; 8.8% of 350,000 active; also: % is scaled to controls: 0 for no effect and ±100 for the full control effect; nearly all actives have a fitted effect of over 75% in size
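Compounds were preincubated with 20 nM G9a for 15 min, after which biotinylated H3K9 peptide (500 nM) and SAM (20 uM) started a 2 h room-temperature reaction. Monomethylated product was quantified by antibody-based AlphaScreen chemiluminescence.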
* hit, by the source's call; ? = inconclusive; nt = no result shown; [ ] = another dose, or the depositor's remark. Most compounds without a hit are left out; they make up all but 12% or so of the library. Calls follow the shape of the dose curve; as a rule, active = well fitted curve in the direction sought with a large enough effect; inconclusive = small, poorly fitted or top-dose-only effect, or another doubt; inactive = no such curve, though single readings can be large; an effect the other way counts as inactive or inconclusive. Potency is read from the fitted curve at half-maximal effect.

SMILES	JMJD2A Tudor	Sfp inh	BAZ2B inh	HP1b binding inh	G9a inh
Cc1cc(C)c(NC(=O)CSc2nc(C)cc(C)c2C#N)c(C)c1	-4.5%	nt	-15.6%	39.3%	5.7%[59 µM]
COc1ccc(N2CCN(C(=O)c3ccc4[nH]c(C)c(C)c4c3)CC2)cc1	-5.4%	1.1%	39.8µM*	30.6%	17.7%[12.7 µM]
COc1ccc(OC)c(C(=O)CSc2nnc(-c3cccnc3)n2C)c1	-10.1%	9.8%	-19.3%	23.6%	17.8µM*
CC(O)CNc1nc2sc3c(c2c(=O)n1Cc1ccco1)CCCCC3 (stereo not drawn)	-20.3%	?	-5.2%	10.1%	nt
CCOC(=O)c1c(C)oc2c1c(C(c1ccncc1)N1CCOCC1)c(O)c1ccccc12 (stereo not drawn)	?	?	14.1µM*	70.8µM*	?
Cc1cc(NC2CCCCC2)nc(NCc2ccccc2)n1	-26.8%	-22.4%	-4.6%	19.1%	-3.6%
CCc1ccc(/C=C2\SC(=S)N(CCCC(=O)Nc3ccccc3C(=O)O)C2=O)cc1	?	-0.9%	?	2.2%	31.6µM*
COc1cc2c(C#N)c(N3CCN(C)CC3)nc(N)c2c(N)n1	nt	7.6%	4.2%	nt	50.1µM*
Cc1nc(Cl)cc(N/N=C/c2ccc(O)cc2)n1	-11.2%	13.4%	-0.3%	27.6%	11.9%
CCN1CCc2c(sc(NC(=S)NC(=O)c3ccccc3)c2C#N)C1	50.1µM*	56.2µM*	?	?	16.6%[0.0925 µM]
COc1cc(C(O)c2nc3ccccc3n2C(C)C)cc(OC)c1OC (stereo not drawn)	-6.5%	1.4%	8.0%	38.2%	nt
CCn1c(=O)c(=O)[nH]c2cc(C(=O)NC3CCCC3)ccc21	12.6µM*	17.6%	-1.5%	-15.0%	0.0%
O=S(=O)(CCN1CCN(C(c2ccccc2)c2ccccc2)CC1)C(F)(F)F	-15.7%	5.7%	nt	-9.5%	3.55µM*
NC(=O)C[C@H](N)c1cn([C@@H](CC(N)=O)C(=O)N2CCNCC2)nn1	79.4µM*	nt	?	-3.6%	-14.9%[2.33 µM]
CCc1nnc(NC(=O)c2ccc(OC)c(S(=O)(=O)N3CCCC3)c2)s1	-1.5%	nt	9.6%	10.5%	4.9%[59 µM]
COC(=O)c1cc(NC(=O)c2cccc(C(F)(F)F)c2)c(=O)oc1C	-4.7%	?	-7.1%	44.4%	28.2µM*
COc1ccccc1-n1c(/C=C/c2c(C)n(C)c3ccccc23)nc2ccccc2c1=O	-19.3%	nt	-9.1%	8.0%	-30.6%[59 µM]
CC(=O)N1CCC(Nc2ccc(C)cc2)CC1	-19.7%	13.4%	3.0%	10.7%	?
CNC(=O)c1c(NC(=O)C(C)C)sc2c1CCC2	-4.5%	-5.1%	?	25.3%	nt
Oc1ccccc1/C=N/Nc1cccc2cccnc12	-21.3%	?	9.6%	60.5%	-8.8%[0.0925 µM]
CCN(Cc1nc(-c2ccccc2)no1)C(=O)c1ccco1	-12.0%	12.2%	-3.3%	45.5%	14.1%
CN(C)CCCN(C(=O)c1ccc2c(c1)OCCO2)c1nc2cc3c(cc2s1)OCO3	-22.9%	10.4%	-14.5%	16.3%	nt
CCOC(=O)c1c(S(=O)(=O)N2CCC(C(=O)Nc3ccc(C)cc3C)CC2)c(C)n(C)c1C	-11.3%	nt	-6.8%	24.6%	8.3%[59 µM]
COc1ccc(-n2c(=O)c3c4c(sc3n(CC(=O)C(C)(C)C)c2=O)CCCC4)c(OC)c1	-28.0%	nt	-21.3%	10.1%	?
O=C1ON=C(c2ccccc2)/C1=C/c1ccc(-c2ccccc2[N+](=O)[O-])o1	28.2µM*	?	22.4µM*	50.1µM*	7.08µM*
CCN(CC)c1ccc(C2CC(=O)Nc3cc(OC)c(OC)cc32)cc1 (stereo not drawn)	50.1µM*	2.1%	44.7µM*	-48.3%	?
COc1ccccc1N1C(=O)c2ccc(C(=O)Nc3ccc(C(=O)O)cc3)cc2C1=O	-9.8%	10.1%	2.3%	0.5%	19.8%
CCCCC1(C)NC(=S)N2N1C(=S)NC2(C)CCCC (stereo not drawn)	5.62µM*	56.2µM*	79.4µM*	?	1.78µM*
C[C@@H]1NC(=O)c2cc([N+](=O)[O-])cc(I)c2NCCCC[C@@H](C(N)=O)NC(=O)[C@H](CCC(=O)O)NC1=O	-16.9%	-10.7%	-33.3%	9.6%	39.8µM*
Cc1nnc2n1N=C(c1ccc(F)cc1F)CS2	5.4%	nt	7.6%	44.8%	-10.2%[2.33 µM]
